Most compounds without a hit are left out; they make up all but 2.4% or so of the library.
Cruzain Triton: qHTS Assay for Promiscuous and Specific Inhibitors of Cruzain (with detergent); Potency, µM, usual class: inhibitors; 200,000 compounds, 0.43% hits; AID 1478, 2009; purified cruzain, Z-FR-AMC fluorescence, 0.01% Triton; Cruzipain (Trypanosoma cruzi), P25779; further: nearly all actives have a fitted effect of over 40% in size
Target sequence (P25779 123-467 limits assumed): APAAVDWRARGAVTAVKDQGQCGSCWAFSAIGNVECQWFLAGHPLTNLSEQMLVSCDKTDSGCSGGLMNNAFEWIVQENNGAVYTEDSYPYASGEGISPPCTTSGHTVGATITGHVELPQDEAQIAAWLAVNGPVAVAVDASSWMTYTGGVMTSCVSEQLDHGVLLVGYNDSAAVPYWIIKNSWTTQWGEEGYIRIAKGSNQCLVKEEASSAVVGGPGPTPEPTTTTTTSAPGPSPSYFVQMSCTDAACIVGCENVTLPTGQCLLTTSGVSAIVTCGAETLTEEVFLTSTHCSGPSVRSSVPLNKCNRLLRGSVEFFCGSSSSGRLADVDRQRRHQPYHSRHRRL
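Sodium acetate buffer (100 mM, pH 5.5) containing 5 mM DTT and 0.01% Triton X-100 hosted 1.5 nM cruzain and test compound for 15 min at room temperature. Cleavage of 2 uM Z-FR-AMC was then tracked by fluorescence.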
Cruzain inh noDet: qHTS Assay for Promiscuous and Specific Inhibitors of Cruzain (without detergent); Potency, µM, hits mostly inhibitors; 200,000 compounds, 2.3% hits; purified cruzain, Z-FR-AMC fluorescence, no detergent; AID 1476, 2009; Cruzipain (Trypanosoma cruzi), P25779; further: nearly all actives have a fitted effect of over 40% in size
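Purified cruzain at 1.5 nM, pre-incubated 15 min with compound at room temperature in 100 mM sodium acetate pH 5.5, 5 mM DTT, 0.00005% Triton X-100. Reaction started with 2 uM Z-FR-AMC; AMC fluorescence increase over 60 s gives rate.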
Large screens that a line does not name were inactive. The call rests on the fitted dose curve; in most records, active means well fitted curve in the direction sought with a large enough effect; inconclusive means small, poorly fitted or top-dose-only effect, or another doubt; inactive means no such curve, though single readings can be large; an effect the other way counts as inactive or inconclusive.

CC12CCC(C(=O)N(CSC(=S)N/N=C\c3ccccc3O)C1=O)C2(C)C (configuration not stated)	Cruzain inh noDet inconclusive
COC(=O)c1c(NC(=O)C2c3ccccc3Oc3ccccc32)sc(C)c1C	Cruzain inh noDet 25.1µM
O=C(c1cc(C(=O)NCc2ccccc2)c(=O)n(Cc2ccccc2)c1)c1cc(Br)ccc1O	Cruzain inh noDet 3.98µM
COc1ccc(-c2nn(-c3ccccc3)cc2/C=C2/SC(=S)N(Cc3ccco3)C2=O)c(C)c1	Cruzain inh noDet 3.2µM
O=S(=O)(N/N=C\c1cn(-c2ccccc2)nc1-c1ccccc1)c1ccccc1	Cruzain inh noDet inconclusive
COc1ccc(NC(=O)CCc2c(C)nc3nc(CNC(=O)OC(C)(C)C)nn3c2C)cc1OC	none
O=C(Cn1c2ccccc2c(=O)c2cc([N+](=O)[O-])ccc21)Nc1ccccc1Cl	Cruzain inh noDet inconclusive
CC1c2nc3ccccc3n2C(CC(=O)NCc2ccccn2)C(=O)N1Cc1ccccc1 (configuration not stated)	Cruzain inh noDet 13µM
O=C(CSc1nc(-c2ccccc2)c(-c2ccccc2)o1)Nc1nncs1	none
COc1cccc(NS(=O)(=O)c2ccc3c(c2)N(C)C(=O)CC(=O)N3C)c1	Cruzain inh noDet inconclusive
CCN1CC=C2C(C#N)=C(N)C(C#N)(C#N)[C@H](c3cccc(OC)c3OC)[C@H]2C1	none
CC(C)(C)OC(=O)N[C@@H](Cc1ccccc1)c1nnc(S(=O)(=O)Cc2cccc(F)c2)o1	Cruzain Triton 12.6µM, Cruzain inh noDet 20µM
CCc1cccc(C)c1NC(=O)CSc1nc(-c2ccccc2F)nc2nc[nH]c12	Cruzain inh noDet inconclusive
CCOC(=O)c1c(NC(=O)C2c3ccccc3Oc3ccccc32)sc(C)c1CC	none
CCCCCn1c(CCNC(=O)c2cccs2)nc2ccccc21	Cruzain inh noDet 13µM
CCOC(=O)c1cc(-c2ccc(OC)cc2)n(CCC(=O)Nc2nc3ccc(OCC)cc3s2)c1C	none
O=S(=O)(c1ccc(Br)cc1)N1CCn2c(nc3ccccc32)C1	Cruzain inh noDet 5.01µM
Cc1ccc(C(=O)OCC(=O)Nc2sc3c(c2C#N)CCC3)cc1	Cruzain inh noDet 20µM
Cc1ccc(C)c(CN2C(=O)c3ccccc3Sc3ccc(C(=O)NCc4cccs4)cc32)c1	Cruzain inh noDet inconclusive
O=C(NCCS(=O)(=O)N1CCN(c2cccc(Cl)c2)CC1)C(c1ccccc1)c1ccccc1	none
Cc1cccc(NC(=O)Nc2nnc(N(C)Cc3ccccc3)s2)c1	none
Oc1ccc(Cl)cc1-c1cc(-c2cccc(Br)c2)n[nH]1	Cruzain inh noDet 13µM
Cc1ccc(S(=O)(=O)NC(=O)c2ccc(-c3ccc(C)c4ccccc34)o2)cc1	Cruzain Triton 25µM
Cc1ccc(-n2c(SCC(=O)N3CCC(C)CC3)nc3c([nH]c4ccccc43)c2=O)cc1	none
CC(=O)c1ccc(S(=O)(=O)Nc2cccc(-c3ccc(N4CCCCCC4)nn3)c2)cc1	none
O=S(=O)(Nc1ccc(C(F)(F)F)cc1)c1ccc2c(c1)OCCO2	none
CC(C)n1c(=N)c(C(=O)NCc2ccccc2)cc2c(=O)n3ccccc3nc21	none
Cc1ccc(Cl)cc1Nc1nc(-c2sc(NC(=O)c3cccc(Cl)c3)nc2C)cs1	Cruzain inh noDet 4µM
Cc1nn(-c2ccccn2)c2c1C(c1ccccc1Cl)C1=C(N2)c2ccccc2C1=O (configuration not stated)	none
Cc1cccc(N2CCN(C(=O)c3ccc(Cl)c(S(=O)(=O)NCc4ccco4)c3)CC2)c1C	none
Cc1ccc(C(=O)NC(=S)Nc2ccc(-c3cc4ccccc4oc3=O)cc2)c(C)c1	Cruzain inh noDet inconclusive
CCOC(=O)c1c(C)[nH]c(C(=O)COC(=O)CN2C(=O)C3CCCCC3C2=O)c1C (configuration not stated)	none
O=C(CN1CCCC1)N/N=C/c1ccc(-c2cccc(Cl)c2)o1	none
CC(=O)Nc1ccc2nc(NC(=O)CS(=O)(=O)c3ccc(C)cc3)sc2c1	none
CNc1nc(OCC(F)(F)F)nc(N2CCOCC2)n1	none
O=C(C(Cc1ccccc1)N1C(=O)C2C3C=CC(C3)C2C1=O)N1CCCCCC1 (configuration not stated)	none
COc1ccc(Cl)cc1NC(=O)c1cc2c(s1)-c1ccccc1OC2	none
CCCCNC(=O)CSc1nc2cc3c(cc2c(=O)n1CCCC(=O)NCc1ccc(OC)cc1)OCO3	none
O=c1oc(-c2ccco2)nc2ccccc12	none
O=C(Nc1cc(Sc2ccccn2)cc([N+](=O)[O-])c1)c1ccc(Cl)cc1	Cruzain inh noDet 12.6µM
O=C(Cc1ccc(NC(=O)N2CCCCc3ccccc32)cc1)NCc1cccc(Br)c1	none
O=C(CCc1ccc(S(=O)(=O)N2CCCCC2)cc1)c1nnc(-c2ccccc2)o1	Cruzain inh noDet 25µM
O=C(Nc1ccc(Cl)c(Cl)c1)c1cc(S(=O)(=O)N2CCN(c3cccc(Cl)c3)CC2)ccc1F	Cruzain inh noDet 3.16µM
COc1ccc(C(=O)Nc2ccc(C(=O)OCc3cc(=O)n4nc(C(C)C)sc4n3)cc2)cc1	none
Cc1cc(Br)c(OCc2ccc(C(=O)N/N=C3\CC4CC=CC34)cc2)c(Br)c1 (configuration not stated)	Cruzain inh noDet 20µM
Cc1ccc(CNC(=O)CN(C)S(=O)(=O)c2ccc3c(c2)c(=O)n(C)c(=O)n3C)cc1	none
COc1ccccc1/C=C\C=N\n1c(-c2ccc(Cl)cc2)n[nH]c1=S	Cruzain inh noDet inconclusive
O=C(Nc1ccncc1)c1cn(-c2ccccc2)nc1-c1cccs1	none
O=C(Nc1ccccc1-c1nc2ccccc2[nH]1)c1ccc(S(=O)(=O)N2CCCCC2)cc1	Cruzain inh noDet 10µM
O=S(=O)(c1ccccc1)N1CCC[C@@]2(CCN(c3ccccc3)C2)C1	Cruzain inh noDet 15.8µM
CC1=CC(C)(C)Nc2ccc(OC(=O)CN3C(=O)c4cccc5cccc(c45)C3=O)cc21	Cruzain inh noDet 25.1µM
COc1cc(/C=N/Nc2snc(SC)c2C#N)ccc1O	none
COc1ccc(Nc2ncnc3onc(-c4ccc(Cl)cc4)c23)cc1Cl	none
O=C1C(Cl)=C(Cl)C(=O)C(Cl)=C1Cl	none
Fc1cccc(Cl)c1CNCCSc1nnnn1-c1ccccc1	Cruzain inh noDet 13µM
CCc1ccc(NC(=O)C(C)Oc2nnc(-c3cccs3)c(-c3cccs3)n2)cc1 (configuration not stated)	Cruzain inh noDet 20µM
CN(C)c1ccc(N=Nc2ccccc2)cc1	none
CCOc1ccc(N2C(=O)CC(S/C(N)=N/N=C/c3cccs3)C2=O)cc1 (configuration not stated)	Cruzain inh noDet 10µM
COc1ccc2c(c1)NC(c1ccc(F)cc1)=NC(c1ccc(F)cc1)=N2	Cruzain inh noDet inconclusive
N=C1SC(c2ccccc2)C(=O)N1c1ncc(Cc2ccccc2)s1 (configuration not stated)	Cruzain inh noDet 7.94µM
Oc1ccc(Cl)cc1-c1cc(-c2ccccc2Cl)[nH]n1	Cruzain inh noDet inconclusive
c1ccc(CNc2ncncc2-c2ccoc2)cc1	none
Cc1cccc(C(=O)N=c2c(C#N)cc3c(=O)n4cccc(C)c4nc3n2Cc2ccco2)c1	Cruzain Triton 8.9µM, Cruzain inh noDet 16µM
COc1cccc(Cn2c(CNC(=O)CCc3ccccc3)nc3cccnc32)c1	none
COc1ccc(Cl)cc1C(=O)NNC(=S)NC(=O)c1cc(-c2ccccc2)nc2ccccc12	Cruzain inh noDet 3.16µM
CN1C(=O)Cc2cc(S(=O)(=O)CCC(=O)Nc3ccc(Cl)cc3)ccc21	none
COc1ccc(-c2cc(C#N)nc(Oc3ccc(Cl)cc3)n2)cc1	Cruzain Triton 28µM, Cruzain inh noDet 25µM
COc1ccc(OC)c(S(=O)(=O)NCc2ccccc2)c1	none

Screening results as filed in PubChem BioAssay.
